Data: article PMC8384837, “Expanding the binding specificity for RNA recognition by a PUF domain”
Positions count from the first letter of the chain named.

What was measured:
Assay in all cases: yeast three-hybrid, YBZ-1, SC-Leu-His + 0.5 mM 3-AT, 4 days
Settings in all cases: tags: N-Gal4 AD-HA kept; label: inside an RPR1-promoter hybrid RNA with tandem MS2 sites; ssRNA
PUM1 PUF domain R1-TTR = PUM1 PUF domain R1-TTR (Homo sapiens, UniProt Q14671 828-1176, S863T;R864T;Q867R)
Procedure, shortened: (§1)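 Sequencing with Illumina followed PCR amplification of the repeat regions from transformants grown four days on SC-Leu (input) or SC-Leu-His + 0.5 mM 3-AT (selection). The transformants were strain YBZ-1 with a LexA–MS2 coat fusion and a HIS3 reporter, carrying Pumilio-1 PUF domain libraries and matching RNA elements. The interaction score is the log change in variant frequency from input to selection, computed in log2 with a pseudocount of 1 for absent variants.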

PUM1 PUF domain R5-KLT = PUM1 PUF domain R5-KLT (Homo sapiens, UniProt Q14671 828-1176, C1007K;R1008L;Q1011T)
Procedure, shortened: as §1

PUM1 PUF domain R5-RCS = PUM1 PUF domain R5-RCS (Homo sapiens, UniProt Q14671 828-1176, C1007R;R1008C;Q1011S)
Procedure, shortened: as §1

PUM1 PUF domain R5-RCG = PUM1 PUF domain R5-RCG (Homo sapiens, UniProt Q14671 828-1176, C1007R;R1008C;Q1011G)
Procedure, shortened: as §1

PUM1 PUF domain R5-RMM = PUM1 PUF domain R5-RMM (Homo sapiens, UniProt Q14671 828-1176, C1007R;R1008M;Q1011M)
Procedure, shortened: as §1

PUM1 PUF domain R6-VFV = molecular target: T1, PUM1 PUF domain R6-VFV (Homo sapiens, UniProt Q14671 828-1176, N1043V;Y1044F;Q1047V)
T1 sequence: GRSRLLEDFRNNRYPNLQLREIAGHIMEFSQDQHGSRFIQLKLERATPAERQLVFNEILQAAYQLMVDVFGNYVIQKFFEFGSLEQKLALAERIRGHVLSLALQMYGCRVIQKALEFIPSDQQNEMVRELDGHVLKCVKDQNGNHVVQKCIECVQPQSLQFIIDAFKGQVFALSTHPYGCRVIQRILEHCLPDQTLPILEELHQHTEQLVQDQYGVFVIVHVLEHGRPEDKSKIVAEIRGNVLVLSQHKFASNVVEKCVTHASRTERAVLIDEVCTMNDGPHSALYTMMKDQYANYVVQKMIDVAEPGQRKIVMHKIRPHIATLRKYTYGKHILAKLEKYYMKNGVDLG
Procedure, shortened: as §1

PUM1 PUF domain R5-DHI = PUM1 PUF domain R5-DHI (Homo sapiens, UniProt Q14671 828-1176, C1007D;R1008H;Q1011I)
Procedure, shortened: as §1

PUM1 PUF domain R5-NSC = PUM1 PUF domain R5-NSC (Homo sapiens, UniProt Q14671 828-1176, C1007N;R1008S;Q1011C)
Procedure, shortened: as §1

PUM1 PUF domain R5-PHL = PUM1 PUF domain R5-PHL (Homo sapiens, UniProt Q14671 828-1176, C1007P;R1008H;Q1011L)
Procedure, shortened: as §1

PUM1 PUF domain R3-DYV = PUM1 PUF domain R3-DYV (Homo sapiens, UniProt Q14671 828-1176, C935D;R936Y;Q939V)
Procedure, shortened: as §1

PUM1 PUF domain R6-WYR = molecular target: T2, PUM1 PUF domain R6-WYR (Homo sapiens, UniProt Q14671 828-1176, N1043W;Q1047R)
T2 sequence: T1 sequence with V216W, F217Y, V220R
Procedure, shortened: as §1

PUM1 PUF domain R3-GWS = PUM1 PUF domain R3-GWS (Homo sapiens, UniProt Q14671 828-1176, C935G;R936W;Q939S)
Procedure, shortened: as §1

PUM1 PUF domain R2-CGI = PUM1 PUF domain R2-CGI (Homo sapiens, UniProt Q14671 828-1176, N899C;Y900G;Q903I)
Procedure, shortened: as §1

PUM1 PUF domain R6-RYL = molecular target: T3, PUM1 PUF domain R6-RYL (Homo sapiens, UniProt Q14671 828-1176, N1043R;Q1047L)
T3 sequence: T1 sequence with V216R, F217Y, V220L
Procedure, shortened: as §1

PUM1 PUF domain R8-RHS = PUM1 PUF domain R8-RHS (Homo sapiens, UniProt Q14671 828-1176, N1122R;Y1123H;Q1126S)
Procedure, shortened: as §1

PUM1 PUF domain R8-AHR = PUM1 PUF domain R8-AHR (Homo sapiens, UniProt Q14671 828-1176, N1122A;Y1123H;Q1126R)
Procedure, shortened: as §1

PUM1 PUF domain R8-HWD = PUM1 PUF domain R8-HWD (Homo sapiens, UniProt Q14671 828-1176, N1122H;Y1123W;Q1126D)
Procedure, shortened: as §1

PUM1 PUF domain R6-KWT = molecular target: T4, PUM1 PUF domain R6-KWT (Homo sapiens, UniProt Q14671 828-1176, N1043K;Y1044W;Q1047T)
T4 sequence: T1 sequence with V216K, F217W, V220T
Procedure, shortened: as §1

PUM1 PUF domain R4-HNA = PUM1 PUF domain R4-HNA (Homo sapiens, UniProt Q14671 828-1176, N971H;H972N;Q975A)
Procedure, shortened: as §1

PUM1 PUF domain R3-FIA = PUM1 PUF domain R3-FIA (Homo sapiens, UniProt Q14671 828-1176, C935F;R936I;Q939A)
Procedure, shortened: as §1

Q: With “GGCUAGAACUAGUGGAUCCCCCGGCGCCCGGCGGCUCGAGCCCGGGUAAGUGUAAAUCGUCUGCAUGCCGCCGGGCGCCAUGCCUGCAGGUCGACUCUAGAAAACAUG” as the sequence, how does the binding signal (PUM1 PUF domain R1-TTR) read?
A: 4.01 log2 enrichment (interaction score)

Q: For “GGCUAGAACUAGUGGAUCCCCCGGCGCCCGGCGGCUCGAGCCCGGGUAAGUGUCAAUAGUCUGCAUGCCGCCGGGCGCCAUGCCUGCAGGUCGACUCUAGAAAACAUG”, which binding signal (PUM1 PUF domain R5-KLT) is on record?
A: 2.35 log2 enrichment (interaction score)

Q: And the binding signal (PUM1 PUF domain R5-RCS)?
A: 3.59 log2 enrichment (interaction score)

Q: What about the binding signal (PUM1 PUF domain R5-RCG) of the same sequence?
A: 3 log2 enrichment (interaction score)

Q: What about the binding signal (PUM1 PUF domain R5-RMM) of the same sequence?
A: 2.73 log2 enrichment (interaction score)

Q: “GGCUAGAACUAGUGGAUCCCCCGGCGCCCGGCGGCUCGAGCCCGGGUAAGUGAAAAUAGUCUGCAUGCCGCCGGGCGCCAUGCCUGCAGGUCGACUCUAGAAAACAUG” was tested. Which binding signal (PUM1 PUF domain R6-VFV) did it give?
A: 5.24 log2 enrichment (interaction score)

Q: Which binding signal (PUM1 PUF domain R5-RCS) does the source give for “GGCUAGAACUAGUGGAUCCCCCGGCGCCCGGCGGCUCGAGCCCGGGUAAGUGUUAAUAGUCUGCAUGCCGCCGGGCGCCAUGCCUGCAGGUCGACUCUAGAAAACAUG” here?
A: 2.74 log2 enrichment (interaction score)

Q: What about the binding signal (PUM1 PUF domain R5-DHI) of the same sequence?
A: 4.16 log2 enrichment (interaction score)

Q: And the binding signal (PUM1 PUF domain R5-RCG)?
A: 3.29 log2 enrichment (interaction score)

Q: What about the binding signal (PUM1 PUF domain R5-NSC) of the same sequence?
A: 4.07 log2 enrichment (interaction score)

Q: What about the binding signal (PUM1 PUF domain R5-PHL) of the same sequence?
A: 4.46 log2 enrichment (interaction score)

Q: What does the source list for “GGCUAGAACUAGUGGAUCCCCCGGCGCCCGGCGGCUCGAGCCCGGGUAAGUGUAAAUAGUCUGCAUGCCGCCGGGCGCCAUGCCUGCAGGUCGACUCUAGAAAACAUG”?
A: binding signal (PUM1 PUF domain R6-VFV): 1.55 log2 enrichment (interaction score); binding signal (PUM1 PUF domain R3-DYV): 5.65 log2 enrichment (interaction score); binding signal (PUM1 PUF domain R6-WYR): 5.27 log2 enrichment (interaction score); binding signal (PUM1 PUF domain R3-GWS): 5.13 log2 enrichment (interaction score); binding signal (PUM1 PUF domain R2-CGI): 2.59 log2 enrichment (interaction score); binding signal (PUM1 PUF domain R6-RYL): 2.68 log2 enrichment (interaction score); binding signal (PUM1 PUF domain R5-PHL): 4.35 log2 enrichment (interaction score); binding signal (PUM1 PUF domain R8-RHS): 3.91 log2 enrichment (interaction score)

Q: Which binding signal (PUM1 PUF domain R1-TTR) does the source give for “GGCUAGAACUAGUGGAUCCCCCGGCGCCCGGCGGCUCGAGCCCGGGUAAGUGUAAAUGGUCUGCAUGCCGCCGGGCGCCAUGCCUGCAGGUCGACUCUAGAAAACAUG” here?
A: 2.5 log2 enrichment (interaction score)

Q: With “GGCUAGAACUAGUGGAUCCCCCGGCGCCCGGCGGCUCGAGCCCGGGUAAGCGUAAAUAGUCUGCAUGCCGCCGGGCGCCAUGCCUGCAGGUCGACUCUAGAAAACAUG” as the sequence, how does the binding signal (PUM1 PUF domain R8-AHR) read?
A: 3.45 log2 enrichment (interaction score)

Q: What about the binding signal (PUM1 PUF domain R8-HWD) of the same sequence?
A: 4.23 log2 enrichment (interaction score)

Q: And the binding signal (PUM1 PUF domain R8-RHS)?
A: 4.15 log2 enrichment (interaction score)

Q: “GGCUAGAACUAGUGGAUCCCCCGGCGCCCGGCGGCUCGAGCCCGGGUAAGUGCAAAUAGUCUGCAUGCCGCCGGGCGCCAUGCCUGCAGGUCGACUCUAGAAAACAUG” was tested. Which binding signal (PUM1 PUF domain R6-KWT) did it give?
A: 3.77 log2 enrichment (interaction score)

Q: Which binding signal (PUM1 PUF domain R3-DYV) does the source give for “GGCUAGAACUAGUGGAUCCCCCGGCGCCCGGCGGCUCGAGCCCGGGUAAGUGUAAUUAGUCUGCAUGCCGCCGGGCGCCAUGCCUGCAGGUCGACUCUAGAAAACAUG” here?
A: 3.08 log2 enrichment (interaction score)

Q: And the binding signal (PUM1 PUF domain R3-GWS)?
A: 1.22 log2 enrichment (interaction score)

Q: For “GGCUAGAACUAGUGGAUCCCCCGGCGCCCGGCGGCUCGAGCCCGGGUAAGUGUACAUAGUCUGCAUGCCGCCGGGCGCCAUGCCUGCAGGUCGACUCUAGAAAACAUG”, which binding signal (PUM1 PUF domain R4-HNA) is on record?
A: 2.26 log2 enrichment (interaction score)

Q: “GGCUAGAACUAGUGGAUCCCCCGGCGCCCGGCGGCUCGAGCCCGGGUAAGUGUAAGUAGUCUGCAUGCCGCCGGGCGCCAUGCCUGCAGGUCGACUCUAGAAAACAUG” was tested. Which binding signal (PUM1 PUF domain R3-FIA) did it give?
A: 3.2 log2 enrichment (interaction score)

Q: What about the binding signal (PUM1 PUF domain R3-GWS) of the same sequence?
A: 1.75 log2 enrichment (interaction score)

Q: For “GGCUAGAACUAGUGGAUCCCCCGGCGCCCGGCGGCUCGAGCCCGGGUAAGUGUAUAUAGUCUGCAUGCCGCCGGGCGCCAUGCCUGCAGGUCGACUCUAGAAAACAUG”, which binding signal (PUM1 PUF domain R4-HNA) is on record?
A: 4.72 log2 enrichment (interaction score)
